A selection: hits, their analogues and other compounds. The true share with any hit is near 11%.
JMJD2A Tudor: qHTS Assay for Inhibitors of JMJD2A-Tudor Domain; AlphaScreen JMJD2A-Tudor / H3K4me3 peptide binding; AID 504339, 2011; Potency, µM (top dose mostly 114 µM), hits mostly inhibitors; actives 4.4% (n = 390,000); Lysine-specific demethylase 4A (Homo sapiens), O75164; further: nearly all actives have a fitted effect of over 50% in size
G9a block: qHTS Assay for Inhibitors of Histone Lysine Methyltransferase G9a. Histone-lysine N-methyltransferase EHMT2 (Homo sapiens), Q96KQ7. G9a H3K9 monomethylation, AlphaScreen, 2 h. Potency, µM (series often up to 102 µM), actives largely listed as inhibitors. actives 8.8% (n = 350,000). AID 504332, 2011; further: nearly all actives have a fitted effect of over 75% in size
Target sequence (Q96KQ7 913-1193 limits assumed): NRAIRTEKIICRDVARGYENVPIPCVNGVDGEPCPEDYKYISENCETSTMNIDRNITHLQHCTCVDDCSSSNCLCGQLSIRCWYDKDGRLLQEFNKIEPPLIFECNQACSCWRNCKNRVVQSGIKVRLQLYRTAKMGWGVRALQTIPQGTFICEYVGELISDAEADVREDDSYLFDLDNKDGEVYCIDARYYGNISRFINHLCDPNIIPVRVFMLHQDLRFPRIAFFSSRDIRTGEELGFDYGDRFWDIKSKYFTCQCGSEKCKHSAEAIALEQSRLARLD
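Step 1: enzyme (final 20 nM) with compound, 15 min RT. Step 2: substrate peptide 500 nM and SAM 20 uM, 2 h RT. Step 3: anti-H3K9me1 antibody and AlphaScreen beads, 10 min, then plate read.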
VDR inhibitor: Inhibitors of the vitamin D receptor (VDR): qHTS; Vitamin D3 receptor (Homo sapiens), P11473; VDR-SRC2-3 peptide fluorescence polarization, 2 h; Potency, µM, actives largely listed as inhibitors; actives 0.93% (n = 400,000)
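Fluorescence polarization assay of small-molecule disruption of VDR binding to coregulator peptide SRC2-3. Compounds and controls pin-transferred, then read after 2 h incubation at ambient room temperature.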
BAZ2B block: qHTS Assay for Inhibitors of BAZ2B; Potency, µM (series often up to 114 µM), most hits filed as inhibitors; actives 4.4% (n = 360,000); AlphaScreen BAZ2B-H3K14Ac peptide displacement; AID 504333, 2011; Bromodomain adjacent to zinc finger domain protein 2B (Homo sapiens), Q9UIF8; further: nearly all actives have a fitted effect of over 60% in size
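Complex of BAZ2B and biotin-H3K14Ac (50 nM apiece) forms over 30 min at RT, then faces library compounds up to 110 uM for another 30 min; AlphaScreen beads added, 20 min dark incubation, luminescence read.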
PLK1 PBD inh: qHTS for Inhibitors of PLK1-PDB (polo-like kinase 1 - polo-box domain): Primary Screen. Potency, µM, hits mostly inhibitors. Serine/threonine-protein kinase PLK1 (Homo sapiens), P53350. Plk1 PBD binding of FITC phosphopeptide, fluorescence polarization. actives 2.8% (n = 360,000). AID 720504, 2013; further: series mostly up to about 57 µM; nearly all actives have a fitted effect of over 65% in size
HP1b binding inh: HTS for Inhibitors of HP1-beta Chromodomain Interactions with Methylated Histone Tails; actives 0.56% (n = 390,000); AlphaScreen HP1-beta / biotin-H3K9me3 peptide binding; Chromobox protein homolog 1 (Homo sapiens), P83916; Potency, µM (doses to about 114 µM), most hits filed as inhibitors; further: nearly all actives have a fitted effect of over 70% in size
Target sequence (P83916 whole entry, looked up): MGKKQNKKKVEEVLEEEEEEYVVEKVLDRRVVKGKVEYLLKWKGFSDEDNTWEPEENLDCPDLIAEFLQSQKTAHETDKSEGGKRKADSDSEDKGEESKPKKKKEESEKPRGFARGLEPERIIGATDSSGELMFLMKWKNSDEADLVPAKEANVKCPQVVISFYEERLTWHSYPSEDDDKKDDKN
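HP1-beta protein (50 nM final) preincubated 30 min at room temperature with biotinylated H3(1-18)K9me3 peptide (50 nM) in PBS pH 7.4, 0.01% Tween-20, then compound added for 30 min. AlphaScreen streptavidin donor/nickel chelate acceptor beads (10 ug/mL final), 30 min dark, luminescence read.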
A number is an active result; n = inactive; u = inconclusive; x = no result shown; [ ] = dose if it differs, or a comment. The call rests on the fitted dose curve; in most records, active means well fitted curve in the direction sought with a large enough effect; inconclusive means small, poorly fitted or top-dose-only effect, or another doubt; inactive means no such curve, though single readings can be large; an effect the other way counts as inactive or inconclusive.

SMILES	JMJD2A Tudor	G9a block	VDR inhibitor	BAZ2B block	PLK1 PBD inh	HP1b binding inh
Cc1ccccc1Cn1c2ccccc2c2cnn(CC(=O)NC(C)CCc3ccccc3)c(=O)c21 (stereo not drawn)	n	n	n	n	x	n
COc1ccc(C(=O)c2c(N)sc3c2CCN(C)C3)cc1	n	n[0.501 µM]	n	n	n	n
O=C1Cc2c([nH]c3ccc(Br)cc23)-c2ccccc2N1	n	39.8µM	u	x	n	n
CCOc1ccc(-c2nnc(SCC(=O)NCCc3ccccc3)nc2-c2ccc(OCC)cc2)cc1	n	n	n	n	x	n
O=C(NCc1nnc2c(C(F)(F)F)cc(Cl)cn12)c1ccco1	n	n	n	n	n	n
Brc1ccc(OCCCN2CCOCC2)cc1	4.47µM	28.2µM	n	u	n	u
COC/C=C/C1=CC2=CC(=O)C(C)(OC(=O)C3CCCC3)C(=O)C2=CO1 (stereo not drawn)	63.1µM	u	u	56.2µM	23.8µM	u
COc1cc(CN2CCCCC2)ccc1OCc1ccccc1	32µM	x	n	u	n	u
CCn1c(=S)[nH]c2cc(C(=O)O)ccc21	x	45µM	x	n	x	x
COCCOC(=O)c1c(NC(=O)CSc2cccc[n+]2[O-])sc(C(N)=O)c1C	n	2.51µM	n	u	n	n
Cc1ccc(CN2CN(S(=O)(=O)c3cccs3)c3nc4ccccc4nc32)cc1	n	n[2.33 µM]	n	n	n	n
COc1ccc(OC)c(-c2csc(NC(=O)Cc3ccc(OC)c(OC)c3)n2)c1	u	50µM	n	u	n	n
Cc1ccccc1/C=N/n1c(-c2ccccn2)n[nH]c1=S	3.16µM	0.891µM	n	8.91µM	n	n
CC1CCc2c(sc3ncnc(SCC(=O)Nc4ccc(C(=O)O)cc4)c23)C1 (stereo not drawn)	n	n	n	n	60µM	n
CCc1cccc(NS(=O)(=O)c2c(C)nc3sc(CC)nn3c2=O)c1	n	n	n	n	n	n
COc1ccccc1N1C(=O)CC(N2CCN(c3ccc(Cl)cc3)CC2)C1=O (stereo not drawn)	n	n	n	n	n	n
Nc1[nH]c(C(=O)c2ccccc2)c(-c2ccccc2C(F)(F)F)c1C(=O)NCCc1c[nH]c2ccccc12	x	x	x	x	n	x
CC1CCCN(CCCOc2ccc(Cl)cc2Br)C1 (stereo not drawn)	22µM	10µM	n	n	n	u
COC(=O)c1cc(NC(=O)c2nn(C)c3c2COc2ccccc2-3)cc(C(=O)OC)c1	u	u	n	u	x	u
CC1=C/C(=N\Nc2ccccc2[N+](=O)[O-])CC(C)(C)C1	7.94µM	3.55µM	n	2.82µM	n	7.08µM
Cn1nccc1C(=O)N1CCCC(Nc2ccc(F)cc2)C1 (stereo not drawn)	n	n	n	n	n	n
O=C(OCn1ncc(Br)c(Br)c1=O)c1ccccc1Cl	n	n[12.7 µM]	22.4µM	n	18.9µM	n
Cc1csc(NC(=O)c2nc3nc(C)cc(C)n3n2)n1	79µM	u	n	u	n	n
CCN1CCCc2cc(CN(CCN3CCOCC3)C(=S)Nc3ccc(OC)c(OC)c3)ccc21	n[11.4 µM]	n	n	n	n	n
O=C(C1CCC(CNc2nc(=S)[nH]c3ccccc23)CC1)N1CCN(c2ccc(F)cc2)CC1 (stereo not drawn)	u	u	n	n	21µM	n
SMILES	JMJD2A Tudor	G9a block	VDR inhibitor	BAZ2B block	PLK1 PBD inh	HP1b binding inh
CC(=O)N(c1ccccc1)C1SC(=O)N(c2ccccc2)C1=O (stereo not drawn)	n	n	n	x	21µM	n
O=C(COc1ncnc2sccc12)N1CCN(C(=O)c2ccco2)CC1	u	50.1µM	n	u	u	n
Cc1cc(C)cc(Nc2cc(=O)n(C3CCCCC3)c(=O)[nH]2)c1	n	n	n	n	n	n
CCn1c(COc2ccc(OC)cc2)nnc1SCc1nc2ccccc2c(=O)[nH]1	x	n	x	n	x	x
Clc1ccc(-c2nnc3sc(-c4ccc(Br)o4)nn23)c(Cl)c1	n	n[2.33 µM]	n	n	n	n
COc1ccc(Cn2cc(C(=O)c3ccc(OC)cc3)c(=O)c3cc4c(cc32)OCCO4)cc1	n	n	n	n	x	n
Cc1nc2sc(C(c3ccco3)N3CCC(Cc4ccccc4)CC3)c(O)n2n1 (stereo not drawn)	u	u	n	n	n	n
Cc1ccc(Nc2nc(NCCO)c3ccccc3n2)cc1C	n	79µM	n	n	n	n
CC(C)Cc1nnc(NC(=O)CSc2ccccn2)s1	n	44.7µM	n	n	u	n
c1ccc(Nc2nc(-c3ccncc3)cs2)cc1	n	u	n	n	n	n
Cc1ccc(NC(=O)C2CCCN(c3ncnc4onc(C)c34)C2)c(Cl)c1 (stereo not drawn)	n	n	n	n	x	n
O=[N+]([O-])c1ccc(N/N=C2/CCCCC2c2ccccn2)cc1 (stereo not drawn)	15.8µM	31.6µM	n	u	n	n
COc1ccc(N2C(=NC(=O)C3CCCCC3)SC3CS(=O)(=O)CC32)c(OC)c1 (stereo not drawn)	28µM	n	u	n	12µM	n
C[N+](C)(C)CCCCCC(=O)/C=N/O	n	u	n	u	n	n
CCCC[C@]12Cc3cc(C#N)ccc3C(O1)c1c(cc(-c3ccccc3)oc1=O)O2	x	x	x	n[22.9 µM]	x	x
Cc1ccccc1-c1ccc2ncnc(NCCN3CCOCC3)c2c1	x	n[0.501 µM]	50µM	x	x	x
CCOC(=O)C(C(C)C)C(N)Cc1ccc(F)cc1 (stereo not drawn)	u	n	n	50µM	n	n
Cc1cccc(N2C(S)=C(C#N)C(=O)NC2c2ccco2)c1 (stereo not drawn)	n	x	28µM	n	u	n
CN1C(=O)C2(c3ccccc31)N(C)CC(c1ccccn1)C21SC(=S)N(Cc2ccco2)C1=O (stereo not drawn)	28µM	x	n	22µM	n	u
O=C(Cc1cc(C(=O)O)c2ccccc2n1)Nc1ccccc1	n	35.5µM	n	n	n	n
O=C(CN(Cc1ccc(F)cc1)C(=O)C1CSC(=O)C1)NC1CCCCC1 (stereo not drawn)	n	n	n	n	n	n
Cc1cccc(NC(=O)/C(=C\c2ccc([N+](=O)[O-])o2)NC(=O)c2ccc(Cl)cc2)c1	35µM	u	n	50µM	n	u
Cc1oc(-c2ccccc2Cl)nc1CSc1nncn2c1cc1occc12	n	n	n	n	x	n
COc1ccc(NC(=O)Cn2nc(-c3ccccc3)c3cnc4ccc(C)cc4c32)cc1	n	n	n	n	x	n
OC(COc1ccccc1)Cn1c2ccccc2c2ccccc21 (stereo not drawn)	n	n	n	n	n	n
CCN(CC)CCN(C(=O)c1ccc(C(=O)c2ccccc2)cc1)c1nc2cc3c(cc2s1)OCO3	u	40µM	n	u	n	n
COc1ccc(CNC(=S)Nc2cc(C)ccc2C)cc1	n	u	n	n	u	n
CCCCCc1nnc(NC(=O)Cc2cccs2)s1	28.2µM	14.1µM	n	44.7µM	u	50.1µM
